Screening data (PubChem BioAssay)
MBNL1 CUG block = MBNL1-poly(CUG) RNA binding inhibition; Q9NR56; TR-FRET MBNL1-His/biotin-(CUG)12 binding, 665/545 ratio; Potency, µM (titrated, usually from 57.5 µM), for inactives: top-dose activity change, negative = inhibition, most hits filed as inhibitors; 280,000 compounds, 0.036% hits; active means well fitted inhibition curve with a large enough effect in the signal ratio, with a control signal flat, not every such curve was filed as active; inconclusive means small, poorly fitted or top-dose-only effect, or effect the other way, or a change in a side signal; inactive means no such curve, though single readings can be large or run the other way; the % refers to the signal ratio; further: potency means the concentration at half of the fitted maximal effect; on the % scale 0 is the no-effect control and ±100 the full control effect
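Ratiometric TR-FRET (665 over 545 nm, excitation 340 nm) tracks disruption of MBNL1-His/biotin-(CUG)12 complex after 60 min at room temperature, with compounds at 92 nM to 58 uM final.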
CBFb RUNX1 block = blocks binding between human CBF-beta and RUNX1 | AlphaScreen CBFb-His/RUNX1-biotin binding, biochemical | Potency, µM (series often up to 59.8 µM), for inactives: at the highest dose activity, negative = inhibition, usual class: inhibitors | 230,000 tested, under 10 active | AID 1477 | Q01196+Q13951; further: % of control where 0% means no effect
Target sequence (Q01196 whole entry, looked up): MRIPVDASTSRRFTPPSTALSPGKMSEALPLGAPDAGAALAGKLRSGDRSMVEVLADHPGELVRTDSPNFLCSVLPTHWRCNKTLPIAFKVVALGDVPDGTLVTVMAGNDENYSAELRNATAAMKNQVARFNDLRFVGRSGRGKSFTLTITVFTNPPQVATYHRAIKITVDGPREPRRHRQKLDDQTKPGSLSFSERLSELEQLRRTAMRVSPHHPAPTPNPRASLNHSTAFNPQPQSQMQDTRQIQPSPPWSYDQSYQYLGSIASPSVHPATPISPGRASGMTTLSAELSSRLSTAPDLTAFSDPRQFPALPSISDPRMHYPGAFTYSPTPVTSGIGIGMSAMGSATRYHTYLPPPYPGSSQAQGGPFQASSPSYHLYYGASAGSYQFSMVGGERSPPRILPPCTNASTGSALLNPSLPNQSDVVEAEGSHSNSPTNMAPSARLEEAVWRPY
Target sequence (Q13951 whole entry, looked up): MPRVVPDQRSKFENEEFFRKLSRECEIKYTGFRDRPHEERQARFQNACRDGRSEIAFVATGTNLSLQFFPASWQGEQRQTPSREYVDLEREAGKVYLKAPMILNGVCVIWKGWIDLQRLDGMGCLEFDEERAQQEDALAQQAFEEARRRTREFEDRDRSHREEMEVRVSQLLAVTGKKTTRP
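His-tagged CBF-beta and biotinylated RUNX1 (30 nM each) were premixed 20 min at room temperature, exposed to compound for 15 min, then given nickel-chelate and streptavidin AlphaScreen beads (50 ng each). After 90 min, AlphaScreen signal was read.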
DRD3 agonist = agonists of human D3 dopamine receptor. P35462. D3R DiscoveRx beta-arrestin cells, luminescence, 90 min. max activation, %. 410,000 compounds, 0.58% hits. AID 652048; in the data active means max activation above about 30%; further: 0% is about no effect
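Agonist-mode cell screen: cells plated at 1500/well and incubated overnight at 37 °C, then exposed to library compounds for 90 min at 37 °C. Detection reagent was added for 30–60 min at room temperature, and luminescence was read.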
PTHR1 agonist = PTHR1 (human) receptor agonism; Q03431; HEK293 GP2 PTHR1 cells, GloSensor cAMP luminescence, 1 h; Potency, µM (doses to about 115 µM), without a hit: at the top dose activation, usual class: activators; 410,000 compounds, 0.075% hits; AID 743266; further: potency means the concentration at half of the fitted maximal effect; nearly all actives have a fitted effect of over 55% in size
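HEK-293-derived GP2 cells expressing PTHR1 and a GloSensor cAMP reporter, 3,000/well, plated overnight, given luciferin plus IBMX (each 0.5 mM as added) for 1 h at 37 °C, then compound for 1 h at 37 °C. Luminescence was read after 15 min at room temperature.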
a7 integrin act = integrin-mediated muscular dystrophy alleviation activation | Potency, µM (series often up to 38.3 µM), inactives show top-dose activation, usual class: activators | 350,000 compounds, 0.064% hits | alpha7betagal myoblasts, beta-gal FDG fluorescence, 48 h | AID 624291;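 further: potency means the concentration at half of the fitted maximal effect; 100% = response of the positive control SU9516; nearly all actives have a fitted effect of over 60% in size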
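Alpha7betagal+/- myoblasts (passage 13) were plated 16-24 hr, then exposed to compounds (1:260 dilution of DMSO stock) for 48 hours at 37C. After MPER lysis, β-galactosidase reporter activity was read as FDG fluorescence (ex 480/em 540) after 30 minutes.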
DRD3 antagonist = D3 dopamine receptor (human) antagonism; max response, negative = inhibition, %; P35462; AID 652054; D3R cells, DiscoveRx beta-arrestin luminescence, antagonist mode; hits give low values; 360,000 compounds, 2.5% hits; in the data active means max response below about -50%; inconclusive means no clear call, values can overlap the other calls; further: on the % scale 0 is the no-effect control and ±100 the full control effect
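Cells expressing the human receptor were seeded at 1500 cells/well, incubated overnight at 37 degrees C in 5% CO2, then exposed to library compounds with dopamine controls for 90 minutes at 37 degrees C before luminescent detection.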
An asterisk follows results filed as active; i = inactive; ? = inconclusive; . = no result shown; [ ] = remark or other dose. In the library only some 2.8% were active in any assay of this set; here they are far more common. Unless noted, the call rests on the fitted dose curve; in most records, active means well fitted curve in the direction sought with a large enough effect; inconclusive means small, poorly fitted or top-dose-only effect, or another doubt; inactive means no such curve, though single readings can be large; an effect the other way counts as inactive or inconclusive.

SMILES | MBNL1 CUG block | CBFb RUNX1 block | DRD3 agonist | PTHR1 agonist | a7 integrin act | DRD3 antagonist
CCCN(CCC)CCCNC(=O)c1nn(C)c2c1CS(=O)(=O)c1ccccc1-2 | . | . | 1 | -15% | . | .
CC(C)(O)C#Cc1ccc(N2C(c3ccsc3)=Cc3ccc(F)cc3C2c2c[nH]c3ccccc23)cc1 (stereo not drawn) | . | . | 8 | -2% | . | -6
CC1(C(=O)NS(=O)(=O)c2ccc(Cl)cc2)CCN1C(=O)c1ccco1 (stereo not drawn) | . | . | -2 | i | . | -26
OCCN1CCN(C2CCC(c3ccc(F)cc3)c3ccc(F)cc32)CC1 (stereo not drawn) | . | . | -21 | -23% | -68% | -63*
C#Cc1ccccc1OCCCN1CCC(C(O)(c2ccccc2)c2ccccc2)CC1 | . | . | -14 | i | . | ?
COc1cc(C2CC(=O)Oc3c(C(CCN4CCCC(C)C4)c4ccc(N(C)C)cc4)c(OC)cc(OC)c32)cc(OC)c1OC (stereo not drawn) | -7% | -25% | -75 | 6% | -20% | -71*
CC1=NN(c2ccccc2)C(=O)/C1=C/C=C/C=C/N(C)C | ? | ? | -16 | i | -6% | -69*
COc1ccc(-c2c(C)sc(NC(=O)c3ccnn3C)c2C#N)cc1 | 33%[11.5 µM] | 6% | 55* | -28% | -29% | 98
Cn1c(=O)[nH]c(=O)c2c1nc(N1CCCCCC1)n2CCSc1nc2ccccc2o1 | 0% | 15% | -10 | i | 12% | -23
O=C(NCC1CCN(Cc2cccc(Cl)c2)CC1)Nc1cc(Cl)ccc1Cl | . | . | -27 | -18% | . | .
Cc1ccccc1-c1cnc(C(O)c2ccc(F)c(F)c2)[nH]1 (stereo not drawn) | . | . | -7 | -15% | . | 0
CC(C)CCNC(=O)c1onc(CSc2nc3ccccc3[nH]2)c1C(=O)NCCC(C)C | 3% | . | 29 | -6% | 10% | -12
CCCCCCCC(=O)NN=C1CCN(Cc2ccccc2)CC1 | -2% | -2% | -1 | i | -4% | 3
O=C(Cn1nnc(-c2ccccc2)n1)N/N=C/c1cccc([N+](=O)[O-])c1O | 1% | 3% | 5 | -19% | -23% | -9
Cc1ccc(NC(=O)COC(=O)c2ccc(C)c(S(=O)(=O)N3CCOCC3)c2)cc1 | . | . | 0 | i | 0% | 9
c1ccc(-c2ccc(-c3nc(-c4ccncc4)no3)cc2)cc1 | 38% | 2% | 45* | -19%[57.5 µM] | 16% | 38
CSCCC(C(=O)Nc1c(C)cccc1C)n1c(COc2ccc(C)cc2)nc2ccccc21 (stereo not drawn) | . | . | -1 | i | . | 1
O=C(C[n+]1ccccc1)Nc1cc(C(F)(F)F)ccc1Cl | . | 9% | -24 | -22% | -2% | -58*
Cc1ccc(/C=C/C(=O)NCCc2cccc(Cl)c2)o1 | 11% | . | -3 | -21% | -24% | -3
Cc1ccc(NC(=O)c2ncn(CCCN3CCN(Cc4cccc5ccccc45)CC3)n2)cc1C | . | . | -56 | -68% | -45% | 27
CC(C)C[C@@H](CNCC(=O)[C@H](CC(=O)O)NC(=O)c1[nH]cnc1C(=O)N[C@H](CN)CC(C)C)NC(=O)c1nc[nH]c1C(=O)N[C@@H](C)C(=O)O | . | . | 3 | -8% | 33% | -53*
O=C(Cc1ccccc1)Nc1ccc(N2CCN(Cc3ccccc3F)CC2)cc1 | 9% | -1% | -3 | i | -17%[7.66 µM] | -52*
Cc1ccc2c(c1)c(=O)c1ccccc1n2CCCC(=O)Nc1cc(Cl)ccc1C | . | . | 14 | -71% | . | .
O=C(O)c1cccc(N/N=C/c2sc(N3CCOCC3)nc2-c2ccccc2)c1 | . | 6% | 0 | -7% | -7% | 5
COc1ccc(CNCC2COc3ccccc3O2)cc1 (stereo not drawn) | -5% | . | 4 | -15% | 34% | -100*
SMILES | MBNL1 CUG block | CBFb RUNX1 block | DRD3 agonist | PTHR1 agonist | a7 integrin act | DRD3 antagonist
Cc1ccc(NC(=O)c2ccc3nsnc3c2)c(C)c1 | ? | . | 7 | -16% | 11% | 1
CC(C)NC(=O)Nc1nnc([C@@H]2C[C@H](O)[C@@H](CO)O2)s1 | . | . | 38* | 4% | . | -20
Cc1ccc(C)c(NC(=S)NCC(c2ccccc2)N(C)C)c1 (stereo not drawn) | -4% | 5% | -39 | i | -18% | -60*
CCCNC(=O)c1cc(C2CCCCN2S(C)(=O)=O)on1 (stereo not drawn) | . | . | -26 | 1% | . | -91*
Cc1cc[n+](CC(=O)Nc2cc(C(F)(F)F)ccc2Cl)cc1 | 4% | 1% | -33 | -10%[57.5 µM] | 1% | -192*
COc1ccc(OC)c(NC(=O)C2=C(C)C(=O)OC23CCN(C(C)C)CC3)c1 | . | . | -10 | i | . | .
Cc1ccc(N(CC(O)CN2CCCCC2)S(=O)(=O)c2ccc(C)cc2)cc1 (stereo not drawn) | -3% | . | -18 | -21% | -7% | -52*
O=c1nc(/C=C/c2cc([N+](=O)[O-])ccc2Cl)cc(C(F)(F)F)[nH]1 | 4% | 4% | -12 | -92%[57.5 µM] | -11% | -69*
COc1ccc(-n2nnnc2C(CCc2ccccc2)N2CCN(C/C=C/c3ccccc3)CC2)cc1 (stereo not drawn) | . | . | -18 | i | . | -76*
CCOC(=O)c1cc(-c2ccccc2)nn1CCC#N | 3% | 14% | -2 | -1% | 0% | 6
COc1cccc(C(=O)COc2cccc(NC(=O)c3cccc([N+](=O)[O-])c3)c2)c1 | 23% | -13% | 14 | -30%[57.5 µM] | -42% | -51*
Cc1ccccc1N(C)S(=O)(=O)c1ccc2[nH]cc(C(=O)NCC3CCCO3)c(=O)c2c1 (stereo not drawn) | 3% | 2% | 9 | -20% | 0% | -69*
O=C(NCCN1CCC(Cc2ccccc2)CC1)C1CCN(S(=O)(=O)N2CCC3(CC2)OCCO3)CC1 | -5% | 1% | -7 | -3% | -60% | -50*
OCCNCc1ccc(-c2ccccc2)cc1 | ? | 7% | -4 | 2% | -26% | -22
COc1ccccc1N=Nc1nc(-c2ccccc2)c(-c2ccccc2)[nH]1 | ? | . | -30 | -11% | ? | -75*
CCCCC(=O)NC(c1ccc(N(C)C)cc1)c1ccc2cccnc2c1O (stereo not drawn) | ? | . | 17 | i | -19% | -12
COc1ccc(CNC(=O)c2ccc3c(c2)N(Cc2ccc(C)cc2)CCS3)cc1 | . | . | -8 | i | . | .
CN(Cc1cn(-c2ccccc2)nc1-c1cc2ccccc2o1)C(=O)CCC(=O)O | 5% | 10% | 46* | -8% | 6% | 2
Cc1noc(C)c1COc1ccc(C(=O)NNC(=O)c2ccccc2)cc1 | . | . | 2 | i | -5% | -2
COc1ccc(C(=O)/C=C/Sc2nc3ccccc3o2)cc1 | -3% | -2% | -17 | -33% | -57% | -105*
COc1ccccc1/C=C/C=N/n1c(-c2ccc(F)cc2)n[nH]c1=S | . | -10% | -15 | i | -14% | -12
COc1cccc(/C=C/C(=O)c2ccc(NS(=O)(=O)c3ccc(C)cc3)cc2)c1 | . | -14% | -9 | -13% | -48% | -54*
